# From PubChem BioAssay
# TDP1 block: blocks human tyrosyl-DNA phosphodiesterase 1; Q9NUW8; recombinant TDP1, AlphaScreen DNA substrate cleavage; Potency, µM (titrated, usually from 130 µM), inactives show top-dose activity change, negative = inhibition, usual class: inhibitors; 0.28% of 350,000 active; AID 485290; also: potency is read from the fitted curve at half-maximal effect; nearly all actives have a fitted effect of over 40% in size
#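 Tdp1 1 nM final; 15 min RT w/ cpd; substrate 15 nM, 5 min; beads 10 ug/ml, 10 min; AlphaScreen read. Neg ctrl: no enzyme.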
# PI5P4K alpha inh: blocks human PI5P4K alpha kinase activity; max response, %; 1.2% of 330,000 active; P48426; PI5P4Kalpha enzyme, ADP-Glo luminescence, 60 min; hits give low values; active = max response of -50% or lower; inconclusive = between -30% and -50%; inactive = -30% or higher; also: value at the top dose of about 77 µM
#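 Controls without substrate or without enzyme flank wells where PI5P4Kalpha converts substrate using 5 microM ATP (final). Incubation lasts 60 minutes at room temperature; ADP formed is read by ADP-Glo luminescence.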
# FEN1 inh: human FEN1 inhibition. P39748. Recombinant FEN1 flap cleavage, fluorescence, 15 min. Potency, µM (doses to about 114 µM), for inactives: at the highest dose activity change, negative = inhibition, hits mostly inhibitors. 0.35% of 390,000 active. AID 588795; also: potency is read from the fitted curve at half-maximal effect; nearly all actives have a fitted effect of over 65% in size
#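 Potency values derive from four-parameter Hill fits of normalized qHTS data. The reaction used 10 nM FEN1 preincubated 15 min at room temperature with compound, then 50 nM DNA substrate, read at 0 and 15 min.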
# Tb PFK block: inhibitors of T. brucei phosphofructokinase; O15648; T. brucei PFK, ADP-Glo luminescence; Potency, µM (top dose mostly 57.5 µM), for the others: top-dose activity, negative = inhibition, actives largely listed as inhibitors; 0.17% of 330,000 active;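 also: potency is read from the fitted curve at half-maximal effect; 0% = uninhibited 1x PFK enzyme wells and -100% = no-enzyme wells; nearly all actives have a fitted effect of over 60% in size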
#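 Compounds were pin-transferred as a titration series up to 57 uM into substrate buffer (0.5 mM F6P, 0.1 mM ATP, pH 8.0), then 1.25 nM PFK was added and reactions ran 45 min before ADP-Glo detection.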
# WRN helicase inh: WRN helicase (human) inhibition; WRN helicase unwinding, fluorescent forked duplex, kinetic; Potency, µM (titrated, usually from 114 µM), inactives show top-dose activity change, negative = inhibition, most hits filed as inhibitors; 0.46% of 360,000 active; AID 651768; also: potency is read from the fitted curve at half-maximal effect; nearly all actives have a fitted effect of over 55% in size
#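 Primary qHTS, 1536-well format. 20 nM WRN + compound, 15 min RT; start with 100 nM forked fluorophore/quencher duplex, 2 mM ATP (final); kinetic read ex 525/em 598 nm.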
# PGK inhibitor: T. brucei PGK inhibition | P07378 | PGK/GAPDH coupled, Kinase-Glo luminescence, 60 min | Potency, µM (top dose mostly 57.5 µM), inactives show at the top dose activity change, negative = inhibition, hits mostly inhibitors | 0.043% of 380,000 active; also: potency is read from the fitted curve at half-maximal effect; nearly all actives have a fitted effect of over 60% in size
# Target sequence (P07378 whole entry, looked up): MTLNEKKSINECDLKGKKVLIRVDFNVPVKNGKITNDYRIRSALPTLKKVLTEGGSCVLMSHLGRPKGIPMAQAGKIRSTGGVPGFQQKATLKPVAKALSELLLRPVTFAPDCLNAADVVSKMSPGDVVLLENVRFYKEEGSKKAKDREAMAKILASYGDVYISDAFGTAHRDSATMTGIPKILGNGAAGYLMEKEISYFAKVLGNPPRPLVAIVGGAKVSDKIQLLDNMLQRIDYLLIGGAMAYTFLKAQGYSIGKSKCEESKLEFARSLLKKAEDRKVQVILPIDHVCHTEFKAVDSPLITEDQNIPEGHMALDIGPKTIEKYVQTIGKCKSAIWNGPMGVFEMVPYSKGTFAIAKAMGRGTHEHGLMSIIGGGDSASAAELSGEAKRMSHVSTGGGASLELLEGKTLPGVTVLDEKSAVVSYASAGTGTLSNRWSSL
#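 Luminescent ATP detection (Kinase-Glo Plus) follows a 60-minute room-temperature incubation, with wells lacking PGK as controls. Buffer: 100 mM TEA (pH 7.6), 5 mM MgCl2, 0.01% Tween-20. Coupling enzyme GAPDH (100 nM final) supplies unstable 1,3-BPG in-well.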
# ADP-Glo counter: counter-screen for PI5P4K inhibitors: ADP-Glo detection interference, no enzyme. 1,100 tested, under 10 active. shares compounds with PI5P4K alpha inh. Potency, µM (highest dose often 76.9 µM), inactives show top-dose activity change, negative = inhibition, actives largely listed as inhibitors. ADP-Glo detection counter-screen, luciferase luminescence, no enzyme. AID 743285
# Active calls of the source: *; i = inactive; u = inconclusive; x = not tested or not shown; [ ] = another dose, or the depositor's remark. A selection: hits, their analogues and other compounds. The true share with any hit is near 1.5%. Unless noted, calls follow the shape of the dose curve; as a rule, active = well fitted curve in the direction sought with a large enough effect; inconclusive = small, poorly fitted or top-dose-only effect, or another doubt; inactive = no such curve, though single readings can be large; an effect the other way counts as inactive or inconclusive. Unless noted, % is scaled to controls: 0 for no effect and ±100 for the full control effect.
SMILES,TDP1 block,PI5P4K alpha inh,FEN1 inh,Tb PFK block,WRN helicase inh,PGK inhibitor,ADP-Glo counter
N#Cc1c(SCC(=O)Nc2cccc(C(F)(F)F)c2)sc2c(O)cc(=O)[nH]c12,0%,-103*,25µM*,-5%,u,u,-1%
COc1cccc(-c2nnc3n2N=C(c2ccccc2OC)CS3)c1,11%,x,x,x,x,x,x
C(=C\c1c[nH]c2ccccc12)/c1ccc2ccccc2n1,x,x,-24%,x,x,x,x
OCC1(CO)COC(C(Cl)(Cl)Cl)OC1,2%,x,x,x,x,x,x
O=C(CCSCCc1ccccn1)Nc1ccc(Cl)cc1,0%,x,9%,x,x,6%,x
N#Cc1ccc(COC(=O)CC(NC(N)=O)c2ccc(Cl)cc2)cc1 (centres undefined),x,u,-5%,2%,3%,-15%,4%
O=C(NCc1cc([N+](=O)[O-])ccc1O)c1cccc(NS(=O)(=O)c2ccccc2)c1,3%,-66*,-3%,1%,u,-8%,2%
CN(Cc1ccccc1)C(=O)c1csc([C@H]2C[C@H](O)[C@@H](CO)O2)n1,x,0,x,x,1%,x,-3%
CC(C)NC(=O)N1c2ccccc2Sc2ccccc21,x,-60*,5%,0%,4%,-4%,-1%
COc1ccc(C2=NOC(C(=O)NCc3ccccn3)C2)cc1OC (centres undefined),2%,-53*,0%,-1%,-7%,-3%,3%
COc1ccc2c(c1)c(=O)oc1c(C)c(OCc3cc(C(=O)O)oc3C)ccc12,0%,-68*,u,-8%,50µM*,-26%,1%
Cc1csc(NC(=O)CSc2nc3[nH]ncc3c(=O)[nH]2)n1,7%,x,13%,-5%,-2%,4%,2%
Cc1cc2c(s1)c1cnn(Cc3cc(C(F)(F)F)cc(Cl)c3F)c(=O)c1n2C,-6%,x,x,x,x,x,x
Cc1cc(C)c(NC(=O)c2sc3nc(C)cc(C)c3c2N)c(C)c1,2%,x,-5%,x,x,-1%,x
Cc1nnc(-c2ccccc2)nc1N(C)C,8%,-68*,3%,-1%,4%,8%,-2%
COCCn1c(SCC(=O)Nc2cccc(S(N)(=O)=O)c2)nc2cc(Cl)ccc2c1=O,5%,-63*,-12%,-1%,u,-5%,-3%
N#Cc1nc(Nc2ccccc2)nc(NC2CCCCC2)n1,7%,x,x,x,x,x,x
CC(NC(=O)c1ccnn1C)C1CCCO1 (centres undefined),6%,u,-12%,0%,3%,x,2%
Cc1ccc(-c2csc(N3CCN(c4cc5c(cc4Cl)nc(-c4ccncc4)n5CCN4CCCCC4)CC3)n2)cc1,x,-64*,-13%,1%,-2%,-1%,5%
Cc1c(C(=O)Nc2ccc3c(c2)OCCO3)sc2ncnc(N3CCCCC3C)c12 (centres undefined),11%,x,-4%,1%,-8%[57.1 µM],i,-3%
Clc1ccc(-c2nnc(-c3ccco3)nc2N2CCCCC2)cc1,7%,-67*,-1%,-14%,u,-8%,-5%
O=C(COc1ccc2ccccc2c1)Nc1cccc(C(=O)Nc2ccccc2C(=O)O)c1,6%,-74*,-17%,2%,u,-8%,1%
CC(C)(C)CC(C)(C)N=C1Nc2cc(Cl)c(Cl)cc2N[C@]12C[C@H]1CCCC(=O)N3CC[C@@H](C2)[C@@H]13,x,x,-13%,x,x,x,x
CC(C)(C)[C@H]1C=C(C(=O)N2CCOCC2)O[C@@H](OCc2ccc(CO)cc2)C1,3%,0,17%,-5%,-3%,-5%,3%
Cc1ccc(NS(=O)(=O)c2cc3c(cc2-c2ccco2)NC(=O)CO3)cc1C,0%,x,x,x,x,x,x
SMILES,TDP1 block,PI5P4K alpha inh,FEN1 inh,Tb PFK block,WRN helicase inh,PGK inhibitor,ADP-Glo counter
Cc1cc2c(s1)c1cnn(Cc3ccccc3F)c(=O)c1n2C(C)C,-8%,x,x,x,x,x,x
CCc1ccccc1NC(=O)C(C)n1nc(-c2ccc(C)c(C)c2)ccc1=O (centres undefined),x,x,-18%,x,x,11%,x
Cc1cccc(C)c1NC(=O)C(c1ccccc1)n1c(=O)c(-c2ccco2)nc2ccccc21 (centres undefined),x,-52*,x,x,-11%,x,-4%
COc1cccc(-c2nnc3n2N=C(c2c(OC)cccc2OC)CS3)c1,12%,x,x,x,x,x,x
CCn1c(C(=O)OC)cc2c1ccn2-c1ccc(F)cc1,9%,-50*,-11%,1%,u,-1%,-2%
CN(C)c1ccc(N=Cc2cccc3ccccc23)cc1,x,x,-2%,x,x,x,x
O=C(NCCCCc1ccccc1)c1cccc(NC(=O)C2CC2)c1,x,-53*,u,x,4%,-7%,-1%
COc1ccccc1C(NC(C)=O)c1cc(Cl)c2cccnc2c1O (centres undefined),x,4,2%,-2%,2%,6%,x
CN(c1ccc(-c2csc(NC(=O)CCCc3nc4ccccc4c(=O)[nH]3)n2)cc1)S(C)(=O)=O,x,-56*,x,x,3%,-1%,-9%
COc1ccc(Cl)cc1NC(=O)CSc1nc2sccc2c(=O)[nH]1,3%,-53*,-14%,-6%,-21%,-11%,2%
CC(C)c1ccc2occ(CC(=O)Nc3cccc(C(F)(F)F)c3)c2c1,5%,x,-7%,x,x,-7%,x
CCc1nc2sc3ccccc3c(=O)c2c(=O)n1Cc1ccco1,u,-68*,u,-3%,56µM*,-21%,-5%
Cc1cccc(N=c2oc3cc(O)ccc3cc2C(N)=O)c1,8%,-55*,-16%,0%,-10%,-9%,5%
Cn1c(=O)c2c(ncn2CCCc2ccccc2)n(C)c1=O,9%,2,15%,1%,19%,-10%,x
NC(=O)C1CCN(c2cc(Cl)nc(N)n2)CC1,-2%,-53*,2%,3%,-21%,-6%,3%
CN(c1cccc(NC(=O)c2ccc(N(C)S(=O)(=O)c3ccccc3)cc2)c1)S(C)(=O)=O,-3%,-56*,u,2%,-2%[11.6 µM],-9%,-4%
